# Assay outcomes from PubChem BioAssay.
# Hits are enriched below; roughly 3.6% of the tested compounds scored in any of these assays.
# HTT-AS promoter = activators of huntingtin-antisense promoter activity; HEK293 HTT-AS promoter firefly luciferase reporter, 24 h; response scale: percent change from vehicle, -100% = no light; Potency, µM (titrated, usually from 57.5 µM), inactives show at the highest dose activity change, positive = activation, hits mostly activators; 0.24% of 48,000 active; AID 1508624; further: potency means the concentration at half of the fitted maximal effect; nearly all actives have a fitted effect of over 55% in size
#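 Firefly luciferase readout (Dual-Glo, 10 min RT) after 24 h, 37 °C compound exposure (final up to 57.5 uM) of HEK293 reporter cells cultured 24 h beforehand; PTC124 at 50 uM final as control inhibitor; activity scaled vehicle 0%, zero RLU -100%.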
# S16 viability = S16 Schwann cell cytotoxicity; S16 Pmp22-F2sN Schwann cells viability, CellTiter-Glo, 24 h; AID 1508642; 0.48% of 43,000 active; Potency, µM (series often up to 57.5 µM), inactives show at the top dose activity change, negative = cytotoxicity, usual class: cytotoxic; further: potency means the concentration at half of the fitted maximal effect; on the % scale 0 is the no-effect control and ±100 the full control effect; nearly all actives have a fitted effect of over 65% in size
#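 CellTiter-Glo counter-screen, qHTS, 1536-well. Cells: S16(c9) Pmp22-F2sN, 500-1,000/well in DMEM + 10% FBS. Cpd 23 nL pin transfer, 24 h, 37C/5% CO2. Read: luminescence, CCD imager.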
# SKOV3 invasion = inhibitors of ovarian cancer cell adhesion and invasion in omental model | AID 1963576 | Potency, µM (highest dose often 45.8 µM), for inactives: top-dose activity change, negative = inhibition, hits mostly inhibitors | SKOV3ip1-GFP adhesion/invasion on 3D omental model, fluorescence | 0.1% of 46,000 active;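 further: potency means the concentration at half of the fitted maximal effect; plate controls were DMSO wells for no effect and tomatine positive control wells for full effect; nearly all actives have a fitted effect of over 65% in size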
#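 qHTS, 4-pt dose (0.36-46 umol/L); SKOV3ip1-GFP, 1,200 cells/well, no FBS; primary omental fibroblast/mesothelial co-culture 48 h pre-grown; 2 h RT + 16 h 37 C; PBS wash, 4% PFA; GFP count 488/509 nm.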
# PMP22 txn prim = PMP22 gene transcription modulation; S16 Pmp22-F2sN Schwann cells (luciferase reporters placed in the Pmp22 gene), FLuc/NLuc coincidence luminescence, 24 h; Potency, µM (highest dose often 57.5 µM), inactives show top-dose activity change, negative = inhibition, actives largely listed as inhibitors; 2% of 43,000 active; AID 1508649; active means clear falling dose curves in both reporters; inconclusive means both reporters move, but less clearly or upward; inactive means either reporter flat; the % is the NLuc reporter signal; further: potency means the concentration at half of the fitted maximal effect; on the % scale 0 is the no-effect control and ±100 the full control effect
#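 Schwann cells carrying the coincidence reporter were exposed to library compounds for 24 h at 37C, then lysed and read for FLuc and, after quenching, NLuc luminescence on a CCD imager.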
# HTT prom inh = inhibitors of huntingtin promoter activity; HEK293 HTT promoter firefly luciferase reporter, 24 h; Potency, µM (doses to about 57.5 µM), inactives show top-dose activity change, negative = inhibition, usual class: inhibitors; 0.93% of 48,000 active; further: potency means the concentration at half of the fitted maximal effect; nearly all actives have a fitted effect of over 50% in size
#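 HEK293 luciferase promoter-reporter cells (2,500/well) plated 24 h, then compounds added at up to 57.5 uM final for 24 h at 37 °C. Firefly luminescence by Dual-Glo, normalized to vehicle (0%) and zero RLU (-100%).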
# mTORC1 inh = inhibitors of mTORC1 signaling in Tsc2-/- p53-/- MEF cells | Potency, µM (top dose mostly 38.3 µM), for the others: at the top dose activity change, negative = inhibition, actives largely listed as inhibitors | AID 493208 | Tsc2-/- p53-/- MEF, phospho-rpS6 immunofluorescence/PI, 24 h | 0.78% of 44,000 active;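 further: potency means the concentration at half of the fitted maximal effect; plate controls were DMSO for no effect and rapamycin for full effect; nearly all actives have a fitted effect of over 50% in size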
#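 Compounds act on Tsc2-/-, p53-/- fibroblasts carrying an empty vector for 24 h before fixation and dual staining for phospho-S6 and DNA (propidium iodide). Values are percentages of cells above a rapamycin-defined pS6/PI threshold.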
# NLuc sat counter = counter-screen for PMP22 expression modulators: NanoLuc inhibition, saturating substrate | shares compounds with PMP22 txn prim | Secreted NLuc enzyme (filtered S16 cell medium), Nano-Glo luminescence | Potency, µM (top dose mostly 57.5 µM), without a hit: top-dose activity change, negative = inhibition, most hits filed as inhibitors | 4% of 690 active; further: potency means the concentration at half of the fitted maximal effect; on the % scale 0 is the no-effect control and ±100 the full control effect
# NLuc Km counter = NanoLuc inhibition at Km substrate, PMP22 artifact check; 5% of 690 active; AID 1508639; shares compounds with PMP22 txn prim; Potency, µM (top dose mostly 57.5 µM), without a hit: at the highest dose activity change, negative = inhibition, most hits filed as inhibitors; secreted NLuc enzyme, coelenterazine luminescence, Km conditions; further: potency means the concentration at half of the fitted maximal effect; on the % scale 0 is the no-effect control and ±100 the full control effect
# FLuc counter = firefly luciferase enzyme inhibition artifact for PMP22 screen; shares compounds with PMP22 txn prim; purified P. pyralis FLuc, luminescence, 10 min; Potency, µM (highest dose often 57.5 µM), inactives show at the highest dose activity, negative = inhibition, usual class: inhibitors; 690 tested, under 10 active; further: % of control where 0% means no effect
# Target sequence (P08659 whole entry, looked up): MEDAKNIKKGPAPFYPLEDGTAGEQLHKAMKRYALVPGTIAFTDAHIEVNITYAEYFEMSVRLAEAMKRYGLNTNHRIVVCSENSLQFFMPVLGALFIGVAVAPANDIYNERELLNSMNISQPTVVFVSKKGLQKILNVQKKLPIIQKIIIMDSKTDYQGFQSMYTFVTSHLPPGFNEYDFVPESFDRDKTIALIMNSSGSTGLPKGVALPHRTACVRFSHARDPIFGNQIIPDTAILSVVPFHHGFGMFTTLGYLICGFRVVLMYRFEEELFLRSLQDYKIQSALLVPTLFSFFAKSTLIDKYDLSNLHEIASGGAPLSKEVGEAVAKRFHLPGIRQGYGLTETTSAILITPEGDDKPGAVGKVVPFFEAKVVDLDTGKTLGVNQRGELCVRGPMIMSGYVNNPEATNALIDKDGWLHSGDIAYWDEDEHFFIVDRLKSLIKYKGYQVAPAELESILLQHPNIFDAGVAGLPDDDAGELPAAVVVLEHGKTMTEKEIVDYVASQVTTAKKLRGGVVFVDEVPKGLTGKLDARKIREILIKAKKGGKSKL
# S16 F2sN tox cnf = S16 Schwann cell cytotoxicity, confirmatory. shares compounds with PMP22 txn prim. S16 Schwann cells viability, CellTiter-Glo ATP luminescence, 24 h. AID 1508641. 7% of 690 active. Potency, µM (titrated, usually from 57.5 µM), inactives show at the top dose activity change, negative = viability loss, usual class: cytotoxic; further: potency means the concentration at half of the fitted maximal effect; on the % scale 0 is the no-effect control and ±100 the full control effect
# PMP22 txn cnf = PMP22 transcription modulation, confirmatory; shares compounds with PMP22 txn prim; S16 Schwann cells Pmp22-F2sN, dual luciferase, 24 h; Potency, µM (doses to about 57.5 µM), for the others: top-dose activity change, negative = inhibition, usual class: inhibitors; 22% of 690 active; AID 1508646; active means clear falling dose curves in both reporters; inconclusive means both reporters move, but less clearly or upward; inactive means either reporter flat; the % is the FLuc reporter signal; further: potency means the concentration at half of the fitted maximal effect
# PMP22 prot conf = confirmation of modulators of rat PMP22 protein expression. shares compounds with PMP22 txn prim. S16 Schwann cells Pmp22-HiBiT, luminescence, 48 h. Potency, µM (highest dose often 27.9 µM), without a hit: at the highest dose activity change, negative = inhibition, usual class: inhibitors. 95 tested, under 10 active. AID 1508647
# Target sequence (P25094 whole entry, looked up): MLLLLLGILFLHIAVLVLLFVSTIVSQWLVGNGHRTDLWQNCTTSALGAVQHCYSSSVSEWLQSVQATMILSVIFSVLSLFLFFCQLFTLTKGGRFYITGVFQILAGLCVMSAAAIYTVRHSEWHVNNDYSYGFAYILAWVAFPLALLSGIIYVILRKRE
# Starred values were filed as active, the others as inactive; i = inactive; u = inconclusive; x = not tested or not shown; [ ] = dose if it differs, or a comment. Unless noted, the call rests on the fitted dose curve; in most records, active means well fitted curve in the direction sought with a large enough effect; inconclusive means small, poorly fitted or top-dose-only effect, or another doubt; inactive means no such curve, though single readings can be large; an effect the other way counts as inactive or inconclusive.
SMILES,HTT-AS promoter,S16 viability,SKOV3 invasion,PMP22 txn prim,HTT prom inh,mTORC1 inh,NLuc sat counter,NLuc Km counter,FLuc counter,S16 F2sN tox cnf,PMP22 txn cnf,others
CCOC(=O)c1c(C)oc2nc(C)nc(NCCc3ccc(OCC)cc3)c12,-32%,-27%,-23%,14µM*,u,6%,u,u,-10%,-11%,u,
C#C[C@]1(O)CC[C@H]2[C@H]3CCc4cc(OC)ccc4[C@H]3CC[C@@]21C,u,x,-13%,x,-8%,x,x,x,x,x,x,
OCCn1cc(-c2cnc3nnn(Cc4ccc5ncccc5c4)c3n2)cn1,5%,x,-22%,x,0%,x,x,x,x,x,x,
COCc1cc(C)nc2sc(C(=O)Nc3ccc(C(C)=O)cc3)c(N)c12,u,0%,3%,u,44%,-9%,x,x,x,x,x,
CCOC(=O)c1cc2c(=O)n3ccccc3nc2n(C(C)C)c1=NC(=O)c1c(-c2c(F)cccc2Cl)noc1C,-38%,u,5%,11µM*,-24%,-1%,u,-16%,3%,18%,u,
O=C(O)Cn1nnc(-c2cc(N3CCC(Oc4cc(F)ccc4Br)CC3)no2)n1,-34%,x,2%,x,u,x,x,x,x,x,x,
Cc1ccc(-c2csc(-c3cc4c([nH]c3=O)CC(c3ccccc3)CC4=O)n2)cc1 (configuration not stated),-39%,-18%,7%,6.3µM*,u,u,-16%,-5%,8%,u,-32%,
Cc1ccc(NCc2cc3cc4c(cc3n(CC(=O)Nc3ccc(F)cc3F)c2=O)OCCO4)cc1,-3%,11%,18%,u,-23%,u,x,x,x,x,x,
COc1cc2c(Oc3ccc(-c4cnc(Nc5ccc(F)cc5)n(C)c4=O)cc3F)ccnc2cc1OCCCN1CCOCC1,-36%,x,u,x,u,x,x,x,x,x,x,
Cc1cc(NCc2ccccc2Cl)n2cnnc2n1,-44%,-18%,-29%,u,18µM*,-17%,x,x,x,x,x,
Cc1ccc(Cl)cc1N1CCN(C(=O)c2cnn(-c3ccc(Cl)cc3)c2C2CCNCC2)CC1,-21%,u,u,u,-23%,u,x,x,x,x,x,
COc1ccc(C(=O)NCC(c2cccnc2)N2CCN(c3ccccc3OC)CC2)cc1 (configuration not stated),-53%,1%,-2%,-8%,u,-2%,x,x,x,x,x,
O=C(NCCCN1CCN(c2cccc(Cl)c2)CC1)c1sc2ncccc2c1-n1cccc1,-26%,u,i,u,u,-11%,x,x,x,x,x,
Cc1c(C(=O)Nc2ccccc2Br)oc2ccc(S(=O)(=O)N3CCCCC3)cc12,6%,3%,7%,u,-12%,10%,-1%,8%,3%,-7%,u,
Nc1ncnc2ccccc12,-13%,x,2%,x,-7%,x,x,x,x,x,x,
COc1ccc(Cn2c(CCC(=O)Nc3ccc(C)cc3C)nc3cccnc32)cc1,-14%,-1%,i,1%,-22%,-4%,x,x,x,x,x,
Cc1c(C(=O)Nc2ccccc2Cl)oc2ccc(S(=O)(=O)N3CCCCC3)cc12,-1%,2%,i,14µM*,-16%,-4%,-1%,2%,4%,-4%,u,
COc1ccc2c(c1)-c1nc(NC(=O)c3cc(Cl)ccc3OC)sc1CC2,-11%,-3%,-7%,17µM*,-5%,3%,-15%,-9%,2%,u,u,
COc1ccccc1NC(=O)Cn1c(=O)n(-c2cccc(Cl)c2)c(=O)c2sc3ccccc3c21,-13%,1%,i,10µM*,-13%,1%,-4%,5%,1%,u,6.5µM*,PMP22 prot conf=6.5µM*
CNC(=O)c1cccc(-c2ccc3c(N4CCOC[C@H]4C)nc(N4CCOC[C@H]4C)nc3n2)c1,-28%,x,-17%,x,u,x,x,x,x,x,x,
Cc1cc(C)cc(NC(=O)Cn2c(=O)n(Cc3ccco3)c(=O)c3oc4ccccc4c32)c1,-21%,-9%,u,u,-26%,-11%,x,x,x,x,x,
CCN(Cc1ccccc1)C(=O)Cn1c(=O)n(-c2ccccc2)c(=O)c2c1c1cc(C)ccc1n2C,-15%,u,2%,18µM*,-15%,3%,-6%,1%,4%,18%,u,
Cc1cccc(CNC(=O)c2cnc3sc(N4CCOCC4)nn3c2=O)c1,-5%,1%,1%,-10%,11%,6%,x,x,x,x,x,
Cc1ccc(C)c(N2CCN(CCCNC(=O)Cn3c(-c4cccs4)cc4ccccc43)CC2)c1,-40%,u,u,13µM*,u,u,-4%,-5%,-1%,u,u,PMP22 prot conf=15%
